POLK inh: DNA polymerase kappa (human) inhibition | 400,000 tested, 0.53% active | Potency, µM (highest dose often 107 µM), usual class: inhibitors | Q9UBT6 | purified Pol kappa, fluorescent DNA synthesis assay, 10 min
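Pol kappa 10 nM + cpd, 15 min RT; start w/ substrate 50 nM final; fluorescence kinetic read, 0 and 10 min. Neg ctrl: buffer, no enzyme.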
Pol beta inh: DNA polymerase beta (human) inhibition. Pol beta primer extension/strand displacement, fluorescence kinetic. Potency, µM (titrated, usually from 114 µM), hits mostly inhibitors. AID 485314. 340,000 tested, 1.3% active. P06746
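Homogeneous kinetic assay of primer extension and strand displacement by 10 nM Pol beta, preincubated 15 min at room temperature with compound before 50 nM substrate (final) was added. Read at 0 and 10 min; four-parameter Hill fit.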
WRN inhibitor: inhibitors of human WRN helicase; Q14191; WRN helicase unwinding, fluorescent forked duplex, kinetic; Potency, µM (doses to about 114 µM), actives largely listed as inhibitors; 360,000 tested, 0.46% active; AID 651768; note: nearly all actives have a fitted effect of over 55% in size
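Kinetic fluorescence helicase assay: unwinding of a quenched forked DNA duplex (100 nM final) with 2 mM ATP final raises red fluorescence (525/598 nm). Compounds sat 15 min at room temperature with 20 nM WRN beforehand.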
POLI inh: inhibitors of human DNA polymerase iota; Q9UNA4; Pol iota fluorescent replication assay, 10 min; Potency, µM (top dose mostly 115 µM), actives largely listed as inhibitors; 390,000 tested, 1% active
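Pol iota at 10 nM preincubated 15 min with compounds at room temperature; reaction started with fluorescent substrate, 50 nM final. Fluorescence read kinetically at 0 and 10 min; buffer-only wells as negative control.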
FEN1 inh: human FEN1 inhibition. P39748. Recombinant FEN1 flap cleavage, fluorescence, 15 min. 390,000 tested, 0.35% active. Potency, µM (highest dose often 114 µM), actives largely listed as inhibitors. AID 588795; note: nearly all actives have a fitted effect of over 65% in size
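Steps: FEN1 (10 nM) dispensed; compound added by pin tool; 15 min at room temperature; substrate added to 50 nM final; reads at 0 min and 15 min; data normalized and fitted (four-parameter Hill).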
Pol eta inh: DNA polymerase eta (human) inhibition | Q9Y253 | recombinant Pol eta, fluorescent DNA replication assay | Potency, µM (series often up to 114 µM), hits mostly inhibitors | 390,000 tested, 1.2% active
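Pol eta at 10 nM preincubated with compounds 15 min at room temperature; reaction started with fluorescent substrate (50 nM final) and read kinetically at 0 and 10 min.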
Each line names hits and unclear results; the compound was inactive in the other large screens. In the library only some 2.4% were active in any assay of this set; here they are far more common. Calls come from the whole dose curve; as a rule, active = well fitted curve in the direction sought with a large enough effect; inconclusive = small, poorly fitted or top-dose-only effect, or another doubt; inactive = no such curve, though single readings can be large; an effect the other way counts as inactive or inconclusive.

COc1ccc2nc3sc(C(=O)NCCN4CCc5ccccc5C4)cc3cc2c1	Pol beta inh 20µM, Pol eta inh inconclusive
CC/C(=C/c1ccccc1OC)c1cc(-c2ccccc2)cc2oc3ccccc3c12	none (no result: Pol beta inh, WRN inhibitor, Pol eta inh)
COc1cccc(Cn2c(=O)c(-c3ccc(Cl)cc3)nc3cnc(OC)nc32)c1	none (no result: Pol beta inh, WRN inhibitor, POLI inh, FEN1 inh, Pol eta inh)
COc1ccc(/C=N/Nc2ccccc2C(=O)O)cc1Cn1cc([N+](=O)[O-])cn1	POLI inh inconclusive
COc1cc(NC(=O)CSc2nnc3c(n2)[nH]c2ccc(S(=O)(=O)NC(C)C)cc23)cc(OC)c1OC	POLK inh inconclusive, Pol beta inh inconclusive, POLI inh 44.7µM, Pol eta inh 17.8µM
O=C(Nc1cccc(C(F)(F)F)c1)Nc1cc(Cl)ccc1C(=O)O	none (no result: Pol beta inh, WRN inhibitor, POLI inh, FEN1 inh, Pol eta inh)
C#CCOCCOCCOCCNc1nc(N2CCN(C(=O)CCCCCCCCCCNC(=O)[C@H](CO)n3cc(CCCSC)nn3)CC2)nc(N2CCN(C(=O)CCCCCCCCCCNC(=O)[C@H](CCCN=C(N)N)n3cc(C[C@@H](C)CC)nn3)CC2)n1	WRN inhibitor inconclusive, POLI inh inconclusive, FEN1 inh 22µM, Pol eta inh inconclusive (no result: Pol beta inh)
Cc1ccc(NC(=O)Nc2ccc3c(c2)N(C)C(=O)CS3)nc1	Pol beta inh inconclusive, POLI inh 89µM
CCc1nnc(N/N=C/c2ccc(O)c(OC)c2)n1N	POLI inh 8.9µM
C#CCOCCOCCOCCNc1nc(N2CCN(C(=O)CCCCCCCCCCNC(=O)Cn3cc(C[C@@H](C)O)nn3)CC2)nc(N2CCN(C(=O)CCCCCCCCCCNC(=O)[C@H](CCCN=C(N)N)n3cc(C[C@@H](C)CC)nn3)CC2)n1	WRN inhibitor inconclusive, FEN1 inh 89µM, Pol eta inh inconclusive (no result: Pol beta inh)
COc1ccc2[nH]cc(CCNc3ncncc3-c3ccccc3C)c2c1	none (no result: Pol beta inh, WRN inhibitor, POLI inh, FEN1 inh, Pol eta inh)
O=C(Nc1cc(F)ccc1F)c1cnn2c1NC(=C1CC1)C=C2C(F)F	none (no result: Pol beta inh, WRN inhibitor, Pol eta inh)
C[n+]1c(/C=C/c2ccc(O)cc2)ccc2ccccc21	Pol beta inh 16µM, POLI inh inconclusive, FEN1 inh inconclusive
OC1c2ccccc2N=C2CCCN21 (configuration not stated)	none (no result: Pol beta inh, WRN inhibitor, POLI inh, FEN1 inh, Pol eta inh)
COc1cc(C2Nc3ccccc3-c3nnc(SCc4ccc(C)cc4)nc3O2)cc(OC)c1O (configuration not stated)	POLK inh 79.4µM, POLI inh inconclusive (no result: WRN inhibitor)
CC(=O)c1ccccc1NS(=O)(=O)c1cccc2nonc12	none
Nc1nc(Nc2ccccc2)nc2ccccc12	none
COc1ccccc1CNC(=O)Cn1cc2c(n1)-c1c(oc(C(=O)N3CCOCC3)c1C)CC2	none (no result: WRN inhibitor)
COc1ccc(C=O)cc1COc1ccc(F)cc1F	Pol beta inh 18µM, POLI inh inconclusive, Pol eta inh inconclusive
O=C(CSc1nc2sccc2c(=O)[nH]1)N1CCN(c2ccccc2)CC1	POLK inh inconclusive, Pol beta inh 25.1µM, POLI inh inconclusive, Pol eta inh 50.1µM
CC1CCC(NC(=O)c2ccc3c(c2)N(Cc2cccc(F)c2)C(=O)c2ccccc2S3)CC1 (configuration not stated)	POLI inh 89.1µM, Pol eta inh inconclusive (no result: WRN inhibitor)
COc1ccc(OC)c(/C=N/NC(=O)c2[nH]ncc2Br)c1	none
Cc1cccc(NC(=O)CC2SC(=O)N(c3ccccc3)C2=O)c1 (configuration not stated)	WRN inhibitor 100µM
C/C(=N\NC(=O)c1cc2ccccc2cc1O)c1cc2ccccc2o1	POLK inh 79µM, Pol beta inh 7.1µM, WRN inhibitor inconclusive, POLI inh 22µM, Pol eta inh 56µM
CCOc1cc(N2CCOCC2)c(OCC)cc1NS(=O)(=O)c1cc(NC(C)=O)ccc1OC	POLK inh inconclusive, Pol beta inh inconclusive, POLI inh 25µM, Pol eta inh inconclusive
Cc1ccnc(NC(=O)CS(=O)(=O)c2ccccc2)c1	none
CCc1nnc(N/N=C\c2ccc(OC(C)=O)c(OC)c2)n1N	POLI inh 2µM
O=c1[nH]sc2ccccc12	WRN inhibitor 32µM, POLI inh 25µM, FEN1 inh inconclusive
CC/C=C\[C@H](O)[C@H](O)C1=C(C)C(=O)[C@]2(O1)C(=O)N[C@@](OC)(C(=O)c1ccccc1)C2O (some centres not stated)	POLK inh inconclusive, Pol beta inh 35µM, POLI inh inconclusive
CCOc1ccc(NC(=O)CCC(=O)NNC(=O)COc2ccc(C)cc2Br)cc1	Pol beta inh inconclusive, POLI inh 71µM
CCOc1ccc(NC(=O)CN(C)C(=O)c2cc(-c3ccco3)nc3ccccc23)cc1OCC	none (no result: Pol beta inh)
O=C(NNC(=O)c1ccc(Br)s1)NC1CCCCC1	Pol beta inh 22µM, WRN inhibitor inconclusive
CC(C)(C)n1ncc2c(=O)n(Cc3cccc(OC(F)(F)F)c3)cnc21	none (no result: Pol beta inh, WRN inhibitor, Pol eta inh)
O=C(Nc1ccc(-c2nc3ccccc3o2)cc1)c1cc(-n2cnnc2)ccc1Cl	none
N#C/C(=C(/O)COc1ccccc1)c1nc2ccccc2s1	none
O=C(NCCc1ccc(Cl)cc1)c1ccc(Cn2c(=O)c3cccn3c3cccnc32)cc1	Pol beta inh 11µM, POLI inh inconclusive, Pol eta inh inconclusive (no result: WRN inhibitor)
CCOC(=O)c1ccc(OCC2c3cc(OC)c(OC)cc3CCN2C(=O)Cc2ccc(OC)c(OC)c2)cc1 (configuration not stated)	none (no result: WRN inhibitor)
CCc1ccc(NC(=O)C2CCN(S(=O)(=O)c3ccc4c(c3)NC(=O)C(C)S4)CC2)cc1 (configuration not stated)	Pol beta inh inconclusive, POLI inh 79.4µM
N/C(=C\C(=O)c1cc(Cl)ccc1O)C(Cl)(Cl)Cl	POLI inh inconclusive, Pol eta inh 50.1µM
CCOc1cc(N2CCOCC2)c(OCC)cc1NC(C)C(=O)N1CCN(CC)CC1 (configuration not stated)	POLK inh inconclusive, Pol beta inh inconclusive, WRN inhibitor inconclusive, POLI inh 13µM
CCOc1ccccc1NC(=O)Cn1c(=O)n(Cc2ccccc2)c(=O)c2c(C)c(C)sc21	none (no result: WRN inhibitor, Pol eta inh)
CC(C)(C)n1ncc2c(=O)n(Cc3ccccc3Cl)cnc21	none (no result: Pol beta inh, WRN inhibitor, Pol eta inh)
CC1(C)CC(=O)C2=C(C1)OC(N)=C(C#N)C2c1ccc[nH]1 (configuration not stated)	POLK inh 79.4µM, Pol beta inh 20µM, POLI inh 28.2µM
O=C1CCC[C@@H]2CC(Nc3ccccc3)C[C@@H]3CCN1[C@H]23 (some centres not stated)	none (no result: Pol beta inh, WRN inhibitor, Pol eta inh)
O=C1/C(=C\c2ccc(O)c(O)c2)Oc2cc(O)ccc21	POLK inh 4.7µM (no result: Pol beta inh, WRN inhibitor, POLI inh, FEN1 inh, Pol eta inh)
COc1ccc(/C=C/c2ccnc3ccccc23)cc1	none (no result: Pol beta inh, WRN inhibitor, Pol eta inh)
CCCSCCCNC(=O)C1CCN(c2nn3cc(-c4ccc(F)cc4)nc3s2)CC1	none (no result: WRN inhibitor)
CC(C)[C@H](NC(=O)CNC(=O)OC(C)(C)C)C(=O)N[C@H](C=O)C(C)C	none (no result: Pol beta inh, WRN inhibitor, POLI inh, FEN1 inh, Pol eta inh)

From PubChem
